Source: PubChem BioAssay
USP2a block: inhibitors of human ubiquitin-specific protease USP2a; O75604; USP2 core, Ub-CHOP2 coupled fluorogenic reporter, 485/531; Potency, µM (series often up to 38.3 µM), for inactives: top-dose activity change, negative = inhibition, hits mostly inhibitors; 330,000 compounds, 0.01% hits; AID 463254;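 further: plate controls were DMSO wells for no effect and full inhibition by NEM control for full effect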
Target sequence (O75604 whole entry, looked up): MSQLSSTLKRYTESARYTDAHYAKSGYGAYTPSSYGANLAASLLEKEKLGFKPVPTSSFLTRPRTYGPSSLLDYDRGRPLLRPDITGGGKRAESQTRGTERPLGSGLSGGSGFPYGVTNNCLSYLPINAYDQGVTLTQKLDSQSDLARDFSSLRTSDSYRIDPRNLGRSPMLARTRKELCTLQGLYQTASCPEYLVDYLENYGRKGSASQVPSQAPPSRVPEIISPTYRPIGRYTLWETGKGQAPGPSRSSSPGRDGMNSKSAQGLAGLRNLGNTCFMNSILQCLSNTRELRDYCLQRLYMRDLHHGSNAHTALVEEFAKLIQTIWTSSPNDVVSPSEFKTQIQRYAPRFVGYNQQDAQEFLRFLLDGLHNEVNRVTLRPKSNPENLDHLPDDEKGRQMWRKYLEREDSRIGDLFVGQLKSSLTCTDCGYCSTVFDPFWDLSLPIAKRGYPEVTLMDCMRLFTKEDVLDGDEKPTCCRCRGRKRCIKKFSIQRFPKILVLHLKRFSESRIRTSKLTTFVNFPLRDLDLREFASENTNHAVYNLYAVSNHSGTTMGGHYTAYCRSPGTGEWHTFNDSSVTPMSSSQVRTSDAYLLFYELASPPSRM
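Deubiquitinase activity read as fluorescence (485/531 nm) after Ub-CHOP2 cleavage activates the enterokinase reporter on its substrate; USP2 core 10nM, Ub-CHOP2 and substrate 25nM each, 30min compound preincubation then 60min RT; data normalized to NEM, curves fitted.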
Tb PGK inh: inhibitors of T. brucei phosphoglycerate kinase | P07378 | PGK/GAPDH coupled, Kinase-Glo luminescence, 60 min | Potency, µM (highest dose often 57.5 µM), without a hit: at the top dose activity change, negative = inhibition, most hits filed as inhibitors | 380,000 compounds, 0.043% hits; further: on the % scale 0 is the no-effect control and ±100 the full control effect; nearly all actives have a fitted effect of over 60% in size
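Luminescent ATP detection (Kinase-Glo Plus) follows a 60-minute room-temperature incubation, with wells lacking PGK as controls. Buffer: 100 mM TEA (pH 7.6), 5 mM MgCl2, 0.01% Tween-20. Coupling enzyme GAPDH (100 nM final) supplies unstable 1,3-BPG in-well.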
GLS inhibitor: blocks human kidney-isoform glutaminase activity; O94925; GLS enzymatic activity, qHTS titration; Potency, µM (titrated, usually from 45.5 µM), for inactives: top-dose activity change, negative = inhibition, most hits filed as inhibitors; 410,000 compounds, 0.21% hits; further: on the % scale 0 is the no-effect control and ±100 the full control effect
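hKGA in 45 mM KH2PO4 pH 8.2, 0.02% Tween-20 with pin-transferred compounds; 1 mM L-glutamine (stock) plus glutamate oxidase/HRP/Amplex Red coupling added. Fluorescence read initially and after 30 min at RT.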
Tb PFK inh-1: T. brucei PFK enzyme inhibition. 330,000 compounds, 0.17% hits. T. brucei PFK, ADP-Glo luminescence. AID 485367. O15648. Potency, µM (highest dose often 57.5 µM), for inactives: top-dose activity, negative = inhibition, usual class: inhibitors;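 further: 0% = uninhibited 1x PFK enzyme wells and -100% = no-enzyme wells; nearly all actives have a fitted effect of over 60% in size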
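Activity is normalized to no-enzyme wells (full inhibition) and 1.25 nM enzyme wells (no inhibition). Reaction: 0.5 mM F6P, 0.1 mM ATP, 45 min RT, ADP-Glo luminescence; concentration-response curves fitted and classed by quality.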
GCN5L2 inh: GCN5L2 (KAT2A) acetyltransferase inhibition; GCN5L2 HAT assay, ThioGlo1 CoA-SH fluorescence; Potency, µM (titrated, usually from 58.9 µM), for inactives: at the highest dose activity change, negative = inhibition, actives largely listed as inhibitors; 390,000 compounds, 0.21% hits; further: on the % scale 0 is the no-effect control and ±100 the full control effect
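Preincubate 20nM GCN5L2 with compound 15 min, RT → add 50uM ThioGlo1 + 75uM H3(1-25) + 70uM acetyl-CoA → read fluorescence 0 and 20 min. Primary qHTS; fluorescent artifacts likely.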
TbPFK ATP: orthogonal confirmation of T. brucei phosphofructokinase inhibitors | shares compounds with Tb PFK inh-1 | Potency, µM (highest dose often 57.5 µM), inactives show at the top dose inhibition | 1,100 compounds, 47% hits | Tb PFK enzyme, ATP depletion, Kinase-Glo Plus luminescence | AID 504636; calls by dose curve; further: nearly all actives have a fitted effect of over 60% in size
Tb PFK inh-2: T. brucei PFK enzyme inhibition, hit validation; purified T. brucei PFK, ADP-Glo luminescence, 45 min; 1,100 compounds, 41% hits; Potency, µM (series often up to 57.5 µM), for inactives: at the highest dose activity change, negative = inhibition, hits mostly inhibitors; shares compounds with Tb PFK inh-1;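 further: plate controls were full PFK enzyme control for no effect and no enzyme control for full effect; nearly all actives have a fitted effect of over 60% in size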
* = called active by the depositor; i = inactive; ? = inconclusive; · = not tested or not shown; ! = not confirmed by another sample; [ ] = remark or other dose. An excerpt weighted towards active compounds, which were near 0.52% of everything screened. Unless noted, the call rests on the fitted dose curve; in most records, active means well fitted curve in the direction sought with a large enough effect; inconclusive means small, poorly fitted or top-dose-only effect, or another doubt; inactive means no such curve, though single readings can be large; an effect the other way counts as inactive or inconclusive. Potency means the concentration at half of the fitted maximal effect.

SMILES	USP2a block	Tb PGK inh	GLS inhibitor	Tb PFK inh-1	GCN5L2 inh	TbPFK ATP	Tb PFK inh-2
O=C(NCCCN1CCCC1=O)c1cc(NS(=O)(=O)c2ccc(F)cc2)cc(NS(=O)(=O)c2ccc(F)cc2)c1	0%	-5%	-7%	8.5µM*	-7%	3.8µM*	6.7µM*
CCCC[C@@H](C)[C@@H](OC(=O)C[C@@H](CC(=O)O)C(=O)O)[C@H](C[C@@H](C)CCCCCC[C@@H](O)C[C@H](O)[C@H](C)N)OC(=O)C[C@@H](CC(=O)O)C(=O)O	·	·	·	·	39%	·	·
CNc1ccccc1C(=O)O	·	·	·	·	-8%	·	·
Cc1c(C=C2C(=O)N(C)C(=O)N(C)C2=O)c(=O)n(-c2ccccc2)n1C	3%	i	-4%	?	0%	·	·
CCCCC/C=C\C/C=C\C/C=C\C/C=C\CCCC(=O)NCCCl	·	·	·	·	0%	·	·
O=C(CCS(=O)(=O)c1ccc(Br)cc1)NCc1ccco1	-9%	13µM*	?	17µM*	-6%	2.7µM*	5.4µM*
Cc1ccc(S(=O)(=O)N2CCCCC2)cc1NC(=O)CN1CC=C(c2ccccc2)CC1	0%	-9%	0%	-1%	-6%	·	·
O=C(OCc1cccc([N+](=O)[O-])c1)c1ccc[nH]c1=O	2%	0%	15%	7.6µM*	-1%	8.5µM*	6.7µM*
CC1CCN(S(=O)(=O)c2ccc3c(c2)CCC(=O)N3CC(=O)Nc2cccc(C#N)c2)CC1	3%	14µM*	-6%	9.5µM*	20%	6µM*	12µM*
CCc1nnc(NC(=O)C(=O)NCCOC(=O)c2ccccc2Cl)s1	-1%	4%	28%	?	3.2µM*	-29%	?
COc1ccc(Cn2c(N)c(C(=O)NCc3ccco3)c3nc4ccccc4nc32)cc1	0%	-8%	6%	-16%	-12%	·	·
O=[N+]([O-])c1ccc(NC(=S)NCc2ccc(F)cc2)cc1	-1%	8%	18%	?	-9%	19µM*	?
CCc1ccccc1NC(=O)CNC1CCCCC1	-1%	i	-1%	1%	0%	·	·
CN(CCc1ccc(Cl)c(Cl)c1)[C@@H]1CCCC[C@@H]1N1CCCC1	·	·	·	·	0%	·	·
CCOc1ccc(C(C)=O)cc1N1C(=O)C2C3C=CC(O3)C2C1=O (configuration not stated)	2%	-4%	18%	?	-6%	-20%	?
CCOC(=O)c1cc(C)n(CCc2cnc[nH]2)c1C	-5%	-5%	11%	4%	-3%	·	·
O=C(C1CCN(c2ncnc3c2nc2n3CCCCC2)CC1)N1CCN(c2cccc(Cl)c2)CC1	-11%	3%	17%	9.5µM*	-14%	24µM*	?
CCOC(=O)c1cn(Cc2cccc(Cl)c2)nn1	2%	7%	-2%	?	2%	27µM*	?
COc1ccc(N2C(=O)NC(=O)/C(=C/c3ccc([N+](=O)[O-])s3)C2=O)cc1	-2%	?	-5%	-11%	-15%	·	·
O=[N+]([O-])c1ccc(NCc2ccncc2)cc1	0%	2%	-2%	5.4µM*	-13%	3.4µM*	7.6µM*
CN[C@@H]1C[C@@]2(C)O[C@@H]([C@@H]1OC)n1c3ccccc3c3c4c(c5c6ccccc6n2c5c31)C(=O)NC4	·	·	·	·	-19%	·	·
COc1ccc(-n2c(SC)nc3ccccc3c2=O)cc1	-1%	-9%	9%	-2%	-1%	·	·
CCOc1ccc2c(c1)c(C(C)=O)c(C)n2Cc1ccco1	1%	-5%	2%	-1%	1%	·	·
COc1ccc(N2C(=O)CS(=O)C(c3ccccc3)C2=O)cc1 (configuration not stated)	-3%	-11%	-2%	?	11%	?	-19%
O=C1C=CC(=O)N1CCNc1ncc(C(F)(F)F)cc1Cl	1%	i	?	21µM*	0%	5.4µM*	13µM*
SMILES	USP2a block	Tb PGK inh	GLS inhibitor	Tb PFK inh-1	GCN5L2 inh	TbPFK ATP	Tb PFK inh-2
CC(=O)NCCc1c[nH]c2ccccc12	-2%	0%	8%	-1%	2%	·	·
O=C(Cc1ccc(Cl)c(Cl)c1)Nc1cccc2ncccc12	1%	i	-9%	11µM*	-4%	11µM*	11µM*
c1ccc(-c2csc(-n3cnnn3)n2)cc1	6%	i	-3%	?	5%	?	-24%
CCOC(=O)C1CCCN(C(=O)Cn2sc3nc(C)cc(C)c3c2=O)C1 (configuration not stated)	2%	-8%	10%	1.5µM*	?	?	3.8µM*
O=[N+]([O-])c1ccc(C2CC(c3ccccc3)=Nc3ccccc3S2)cc1 (configuration not stated)	-1%	i	-1%	?	-15%	7%	1%
C#CCOS(=O)OC1CCCCC1Oc1ccc(C(C)(C)C)cc1 (configuration not stated)	·	·	·	·	-19%	·	·
O=C(COC(=O)Cc1ccc(Cl)cc1)NCc1ccco1	1%	-24%	?	?	-14%	8.5µM*	6.7µM*
C(=C/c1ccccc1)/CN1CCN(CCOC(c2ccccc2)c2ccccc2)CC1	·	·	·	·	-28%	·	·
O=C(Cc1ccc(Br)cc1)N/N=C/c1cccnc1	-1%	-3%	0%	17µM*	-4%	13µM*	?
CC(/C=C\c1cccnc1)=C/C(=O)O	0%	?	-14%	15µM*!	-2%	?	27µM*
COc1ccc(NC(=O)O/N=C/c2ccccc2)cc1	1%	0%	-7%	1%	?	·	·
COc1ccc2c(CC(=O)OCC(=O)Nc3cccc(C)c3)coc2c1	-2%	-23%	-4%	?	-17%	?	?
CCN1CC2(OC(=O)c3ccccc3NC(C)=O)CCC(OC)[C@]34C1[C@H](CC23)[C@@]1(O)C[C@H](OC)[C@H]2CC4C1(O)[C@H]2OC (some centres not stated)	·	·	·	·	-5%	·	·
c1ccc2sc(C3(N4CCCC4)CCCCC3)cc2c1	·	·	·	·	-13%	·	·
O=C1/C(=C\c2ccccc2)C[C@@]2(O)[C@H]3Cc4ccc(O)c5c4[C@@]2(CCN3CC2CC2)[C@@H]1O5	·	·	·	·	-19%	·	·
Cc1ccc(/C=C2/NC(=O)N(Cc3ccc(Br)cc3)C2=O)o1	0%	-1%	2%	15µM*	?	?	?
